# Measured values as given in article PMC11006913.
# Changes are numbered by the printed parent chain.
# Columns and labels:
# Test in all cases: PBM; 200 nM protein, PBS
# Conditions in all cases: dsDNA, one strand shown
# PAX4 [1] = target: T1, PAX4 (Homo sapiens, UniProt O43316 9-242, R200K)
# T1 sequence: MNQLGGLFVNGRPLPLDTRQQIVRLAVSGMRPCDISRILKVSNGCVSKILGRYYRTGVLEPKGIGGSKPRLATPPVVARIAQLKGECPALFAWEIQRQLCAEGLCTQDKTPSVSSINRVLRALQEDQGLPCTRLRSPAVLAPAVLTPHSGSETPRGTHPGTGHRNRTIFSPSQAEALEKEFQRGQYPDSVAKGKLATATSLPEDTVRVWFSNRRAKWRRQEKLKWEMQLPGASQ
# PAX4 [2] = target: T2, PAX4 (Homo sapiens, UniProt O43316 9-242)
# T2 sequence: T1 sequence with K192R
# PAX4 [3] = target: T3, PAX4 (Homo sapiens, UniProt O43316 9-242, R200Q)
# T3 sequence: T1 sequence with K192Q
# PAX4 [4] = target: T4, PAX4 (Homo sapiens, UniProt O43316 9-242, F177V)
# T4 sequence: T1 sequence with F169V, K192R
# PAX4 [5] = target: T5, PAX4 (Homo sapiens, UniProt O43316 9-242, F177Y)
# T5 sequence: T1 sequence with F169Y, K192R
# PAX4 [6] = target: T6, PAX4 (Homo sapiens, UniProt O43316 9-242, R227W)
# T6 sequence: T1 sequence with K192R, R219W
# NKX3-2 [7] = target: NKX3-2 (Homo sapiens, UniProt P78367 192-278, P234S)
# Sequence of NKX3-2 (Homo sapiens, UniProt P78367 192-278, P234S) (P78367 192-278 P234S): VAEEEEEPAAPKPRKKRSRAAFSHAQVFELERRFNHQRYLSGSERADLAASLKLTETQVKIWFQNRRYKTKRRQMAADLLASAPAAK
# NKX3-2 [8] = target: NKX3-2 (Homo sapiens, UniProt P78367 192-278)
# Sequence of NKX3-2 (Homo sapiens, UniProt P78367 192-278) (P78367 192-278): as the sequence (P78367 192-278 P234S) above, with S43P counted along it
# CRX = CRX (Homo sapiens, UniProt O43186 26-111, R41L)
# Sequence of CRX (O43186 26-111 R41L): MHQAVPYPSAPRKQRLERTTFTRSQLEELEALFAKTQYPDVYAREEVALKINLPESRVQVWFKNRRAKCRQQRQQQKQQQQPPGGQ
# PRRX1 = PRRX1 (Homo sapiens, UniProt P54821 80-166, F113S)
# Sequence of PRRX1 (P54821 80-166 F113S): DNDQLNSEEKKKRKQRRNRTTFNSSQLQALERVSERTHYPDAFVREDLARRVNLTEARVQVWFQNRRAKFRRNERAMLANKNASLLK
# HOXB6 = HOXB6 (Homo sapiens, UniProt P17509 132-218, K202E)
# Sequence of HOXB6 (P17509 132-218 K202E): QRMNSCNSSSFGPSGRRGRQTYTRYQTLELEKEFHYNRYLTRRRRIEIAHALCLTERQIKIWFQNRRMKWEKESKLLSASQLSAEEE
# MSX2 [9] = target: MSX2 (Homo sapiens, UniProt P35548 130-214, R199I)
# Sequence of MSX2 (Homo sapiens, UniProt P35548 130-214, R199I) (P35548 130-214 R199I): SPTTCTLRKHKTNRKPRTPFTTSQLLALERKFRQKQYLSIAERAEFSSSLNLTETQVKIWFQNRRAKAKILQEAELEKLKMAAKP
# ALX1 = ALX1 (Homo sapiens, UniProt Q15699 118-204, L144R)
# Sequence of ALX1 (Q15699 118-204 L144R): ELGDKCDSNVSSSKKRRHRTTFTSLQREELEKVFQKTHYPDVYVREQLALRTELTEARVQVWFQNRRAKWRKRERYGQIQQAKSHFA
# MSX2 [10] = target: MSX2 (Homo sapiens, UniProt P35548 130-214)
# Sequence of MSX2 (Homo sapiens, UniProt P35548 130-214) (P35548 130-214): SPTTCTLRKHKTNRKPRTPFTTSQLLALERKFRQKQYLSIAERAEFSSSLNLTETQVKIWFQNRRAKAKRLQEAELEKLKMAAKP
# HESX1 [11] = target: HESX1 (Homo sapiens, UniProt Q9UBX0 95-180, R109Q)
# Sequence of HESX1 (Homo sapiens, UniProt Q9UBX0 95-180, R109Q) (Q9UBX0 95-180 R109Q): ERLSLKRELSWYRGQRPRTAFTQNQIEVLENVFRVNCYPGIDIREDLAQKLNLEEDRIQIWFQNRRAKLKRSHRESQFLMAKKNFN
# ALX3 = ALX3 (Homo sapiens, UniProt O95076 139-225, L168V)
# Sequence of ALX3 (O95076 139-225 L168V): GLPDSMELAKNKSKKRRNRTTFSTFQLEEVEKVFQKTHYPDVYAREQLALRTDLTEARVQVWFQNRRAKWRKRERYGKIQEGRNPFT
# MSX2 [12] = target: MSX2 (Homo sapiens, UniProt P35548 130-214, F161Y)
# Sequence of MSX2 (Homo sapiens, UniProt P35548 130-214, F161Y) (P35548 130-214 F161Y): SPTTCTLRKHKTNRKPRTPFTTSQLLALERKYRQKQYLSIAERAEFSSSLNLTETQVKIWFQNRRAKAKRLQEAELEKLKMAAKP
# HESX1 [13] = target: HESX1 (Homo sapiens, UniProt Q9UBX0 95-180, F115L)
# Sequence of HESX1 (Homo sapiens, UniProt Q9UBX0 95-180, F115L) (Q9UBX0 95-180 F115L): as the sequence (Q9UBX0 95-180 R109Q) above, with Q15R, F21L counted along it
sequence,measurement,setting,value
CGCCTGCA,binding signal,PAX4 [1],"9.25 upbm affinity estimate (log intensity, higher = more binding, comparable within an allelic series)"
same,binding signal,PAX4 [2],"9.25 upbm affinity estimate (log intensity, higher = more binding, comparable within an allelic series)"
same,binding signal,PAX4 [3],"9.33 upbm affinity estimate (log intensity, higher = more binding, comparable within an allelic series)"
same,binding signal,PAX4 [4],"9.34 upbm affinity estimate (log intensity, higher = more binding, comparable within an allelic series)"
same,binding signal,PAX4 [5],"9.3 upbm affinity estimate (log intensity, higher = more binding, comparable within an allelic series)"
same,binding signal,PAX4 [6],"9.34 upbm affinity estimate (log intensity, higher = more binding, comparable within an allelic series)"
ACGTATTA,binding signal,PAX4 [1],"11.7 upbm affinity estimate (log intensity, higher = more binding, comparable within an allelic series)"
same,binding signal,PAX4 [5],"11 upbm affinity estimate (log intensity, higher = more binding, comparable within an allelic series)"
same,binding signal,PAX4 [6],"11.1 upbm affinity estimate (log intensity, higher = more binding, comparable within an allelic series)"
GGCGCGAC,binding signal,PAX4 [1],"9.13 upbm affinity estimate (log intensity, higher = more binding, comparable within an allelic series)"
same,binding signal,PAX4 [2],"9.13 upbm affinity estimate (log intensity, higher = more binding, comparable within an allelic series)"
same,binding signal,PAX4 [3],"9.1 upbm affinity estimate (log intensity, higher = more binding, comparable within an allelic series)"
same,binding signal,PAX4 [4],"9.14 upbm affinity estimate (log intensity, higher = more binding, comparable within an allelic series)"
same,binding signal,PAX4 [5],"9.06 upbm affinity estimate (log intensity, higher = more binding, comparable within an allelic series)"
same,binding signal,PAX4 [6],"9.21 upbm affinity estimate (log intensity, higher = more binding, comparable within an allelic series)"
GAGCTCGC,binding signal,PAX4 [1],"9.35 upbm affinity estimate (log intensity, higher = more binding, comparable within an allelic series)"
same,binding signal,PAX4 [2],"9.28 upbm affinity estimate (log intensity, higher = more binding, comparable within an allelic series)"
same,binding signal,PAX4 [3],"9.32 upbm affinity estimate (log intensity, higher = more binding, comparable within an allelic series)"
same,binding signal,PAX4 [4],"9.23 upbm affinity estimate (log intensity, higher = more binding, comparable within an allelic series)"
same,binding signal,PAX4 [5],"9.12 upbm affinity estimate (log intensity, higher = more binding, comparable within an allelic series)"
same,binding signal,PAX4 [6],"9.26 upbm affinity estimate (log intensity, higher = more binding, comparable within an allelic series)"
GGGCGCGA,binding signal,PAX4 [1],"9.18 upbm affinity estimate (log intensity, higher = more binding, comparable within an allelic series)"
same,binding signal,PAX4 [2],"9.18 upbm affinity estimate (log intensity, higher = more binding, comparable within an allelic series)"
same,binding signal,PAX4 [3],"9.16 upbm affinity estimate (log intensity, higher = more binding, comparable within an allelic series)"
same,binding signal,PAX4 [4],"9.01 upbm affinity estimate (log intensity, higher = more binding, comparable within an allelic series)"
same,binding signal,PAX4 [5],"9.02 upbm affinity estimate (log intensity, higher = more binding, comparable within an allelic series)"
same,binding signal,PAX4 [6],"9.14 upbm affinity estimate (log intensity, higher = more binding, comparable within an allelic series)"
same,binding signal,NKX3-2 [7],"10.6 upbm affinity estimate (log intensity, higher = more binding, comparable within an allelic series)"
same,binding signal,NKX3-2 [8],"10.6 upbm affinity estimate (log intensity, higher = more binding, comparable within an allelic series)"
CTAATTCA,binding signal,PAX4 [1],"11.7 upbm affinity estimate (log intensity, higher = more binding, comparable within an allelic series)"
same,binding signal,PAX4 [2],"12.2 upbm affinity estimate (log intensity, higher = more binding, comparable within an allelic series)"
same,binding signal,PAX4 [3],"11.6 upbm affinity estimate (log intensity, higher = more binding, comparable within an allelic series)"
same,binding signal,PAX4 [4],"10.5 upbm affinity estimate (log intensity, higher = more binding, comparable within an allelic series)"
same,binding signal,PAX4 [5],"11 upbm affinity estimate (log intensity, higher = more binding, comparable within an allelic series)"
same,binding signal,PAX4 [6],"11 upbm affinity estimate (log intensity, higher = more binding, comparable within an allelic series)"
AGCGCTGC,binding signal,PAX4 [1],"9.36 upbm affinity estimate (log intensity, higher = more binding, comparable within an allelic series)"
same,binding signal,PAX4 [2],"9.27 upbm affinity estimate (log intensity, higher = more binding, comparable within an allelic series)"
same,binding signal,PAX4 [3],"9.34 upbm affinity estimate (log intensity, higher = more binding, comparable within an allelic series)"
same,binding signal,PAX4 [4],"9.36 upbm affinity estimate (log intensity, higher = more binding, comparable within an allelic series)"
same,binding signal,PAX4 [5],"9.24 upbm affinity estimate (log intensity, higher = more binding, comparable within an allelic series)"
same,binding signal,PAX4 [6],"9.35 upbm affinity estimate (log intensity, higher = more binding, comparable within an allelic series)"
TGTATTAA,binding signal,PAX4 [1],"11.7 upbm affinity estimate (log intensity, higher = more binding, comparable within an allelic series)"
same,binding signal,CRX,"10.9 upbm affinity estimate (log intensity, higher = more binding, comparable within an allelic series)"
GAATTAAC,binding signal,PAX4 [1],"11.6 upbm affinity estimate (log intensity, higher = more binding, comparable within an allelic series)"
same,binding signal,PAX4 [2],"12.2 upbm affinity estimate (log intensity, higher = more binding, comparable within an allelic series)"
same,binding signal,PAX4 [3],"11.9 upbm affinity estimate (log intensity, higher = more binding, comparable within an allelic series)"
same,binding signal,PAX4 [4],"10.4 upbm affinity estimate (log intensity, higher = more binding, comparable within an allelic series)"
same,binding signal,PAX4 [5],"11 upbm affinity estimate (log intensity, higher = more binding, comparable within an allelic series)"
same,binding signal,PAX4 [6],"10.8 upbm affinity estimate (log intensity, higher = more binding, comparable within an allelic series)"
AATTATAC,binding signal,PRRX1,"11.1 upbm affinity estimate (log intensity, higher = more binding, comparable within an allelic series)"
same,binding signal,HOXB6,"9.99 upbm affinity estimate (log intensity, higher = more binding, comparable within an allelic series)"
AATTATTG,binding signal,PRRX1,"11.1 upbm affinity estimate (log intensity, higher = more binding, comparable within an allelic series)"
same,binding signal,MSX2 [9],"12.3 upbm affinity estimate (log intensity, higher = more binding, comparable within an allelic series)"
same,binding signal,ALX1,"11.1 upbm affinity estimate (log intensity, higher = more binding, comparable within an allelic series)"
same,binding signal,MSX2 [10],"13.4 upbm affinity estimate (log intensity, higher = more binding, comparable within an allelic series)"
same,binding signal,HESX1 [11],"8.57 upbm affinity estimate (log intensity, higher = more binding, comparable within an allelic series)"
same,binding signal,ALX3,"9.77 upbm affinity estimate (log intensity, higher = more binding, comparable within an allelic series)"
same,binding signal,MSX2 [12],"13.1 upbm affinity estimate (log intensity, higher = more binding, comparable within an allelic series)"
same,binding signal,HESX1 [13],"8.02 upbm affinity estimate (log intensity, higher = more binding, comparable within an allelic series)"
